The list is not random: actives were taken first. Their share in the collection is about 0.52%.
uPA generation: blocks generation of uPA at the cell surface; cell surface uPA generation assay, qHTS; Potency, µM (top dose mostly 38.3 µM), for inactives: top-dose activity change, negative = inhibition, most hits filed as inhibitors; hit rate 0.31% among 330,000; AID 540303; active = well fitted inhibition curve with a large enough effect; inconclusive = small, poorly fitted or top-dose-only effect; inactive = no such curve, though single readings can be large or run the other way; tested in mouse RAW 264.7 cells; note: nearly all actives have a fitted effect of over 55% in size
KAT2A inh: blocks human GCN5L2 histone acetyltransferase; Q92830; GCN5L2 HAT assay, ThioGlo1 CoA-SH fluorescence; Potency, µM (doses to about 58.9 µM), without a hit: top-dose activity change, negative = inhibition, actives largely listed as inhibitors; hit rate 0.21% among 390,000
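Enzyme at 20nM final was mixed with library compounds for 15 min at room temperature. Peptide H3(1-25) at 75uM, acetyl-CoA at 70uM and ThioGlo1 at 50uM were then added. Plates were read immediately and after 20 min (Ex340nm/Em540nm).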
RGS4 inhibitor: inhibitors of human regulator of G protein signaling 4 | P49798 | Transcreener GDP fluorescence polarization, RGS4-accelerated GTP hydrolysis | Potency, µM (titrated, usually from 114 µM), without a hit: at the highest dose activity change, negative = inhibition, hits mostly inhibitors | hit rate 0.039% among 390,000 | AID 504845; note: nearly all actives have a fitted effect of over 75% in size
Target sequence (P49798 whole entry, looked up): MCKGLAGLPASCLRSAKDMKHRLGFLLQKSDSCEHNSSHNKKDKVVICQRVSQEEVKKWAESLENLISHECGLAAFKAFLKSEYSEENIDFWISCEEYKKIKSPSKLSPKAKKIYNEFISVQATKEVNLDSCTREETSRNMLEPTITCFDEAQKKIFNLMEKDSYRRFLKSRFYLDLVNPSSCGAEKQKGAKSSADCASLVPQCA
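MLSMR compounds (23 nl, pin-transferred) preincubated 10 min at room temperature with a 500nM (2x) first reagent, then RGS4 at 900nM (2x) plus Transcreener GDP mix added; fluorescence polarization (620/688 nm) read before and after 90 min at 30 °C.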
Eya2 phos inh: Eya2 (human) phosphatase inhibition; O00167; recombinant Eya2, OMFP fluorescence dephosphorylation (OMFP is methylfluorescein phosphate); Potency, µM (doses to about 76.9 µM), for the others: at the highest dose activity, negative = inhibition, most hits filed as inhibitors; hit rate 0.006% among 330,000; AID 488837
Target sequence (O00167 whole entry, looked up): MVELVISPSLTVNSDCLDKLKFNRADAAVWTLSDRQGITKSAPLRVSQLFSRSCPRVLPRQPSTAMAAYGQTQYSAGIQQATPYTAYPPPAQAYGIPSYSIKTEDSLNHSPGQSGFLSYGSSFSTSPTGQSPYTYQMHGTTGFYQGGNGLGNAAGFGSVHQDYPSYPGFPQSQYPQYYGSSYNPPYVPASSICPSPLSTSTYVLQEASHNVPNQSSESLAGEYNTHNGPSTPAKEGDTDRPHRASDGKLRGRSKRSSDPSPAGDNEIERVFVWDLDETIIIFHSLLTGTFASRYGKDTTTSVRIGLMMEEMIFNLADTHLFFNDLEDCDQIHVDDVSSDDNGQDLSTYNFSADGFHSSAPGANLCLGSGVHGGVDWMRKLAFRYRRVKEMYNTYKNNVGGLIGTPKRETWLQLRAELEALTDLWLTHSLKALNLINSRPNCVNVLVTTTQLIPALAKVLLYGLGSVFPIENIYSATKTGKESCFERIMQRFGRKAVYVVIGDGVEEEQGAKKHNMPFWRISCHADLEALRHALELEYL
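Eya2 protein (added as 0.2 uM solution) was preincubated with compound for 10 min at ambient temperature in 50 mM HEPES pH 7.5, 50 mM NaCl, 5 uM MgCl2, 0.05% BSA, 1 mM DTT. OMFP (added at 50 uM) then reacted 10 min; fluorescence read at 485/525 nm.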
BCR signal inh: blocks chronic active B-cell receptor signaling. ABC-DLBCL IkBa-CBG/CBR reporter, luminescence ratio, 4 h. Potency, µM (highest dose often 46.1 µM), for the others: top-dose activity change, negative = inhibition, most hits filed as inhibitors. hit rate 0.05% among 340,000. AID 493014; active = well fitted inhibition curve with a large enough effect in the signal ratio, with a control signal flat, not every such curve was filed as active; inconclusive = small, poorly fitted or top-dose-only effect, or effect the other way, or a change in a side signal; the % refers to the signal ratio;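 note: plate controls were basal doxycycline-induced cells for no effect and cells given 10 µM MG132 for full effect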
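TMD8 ABC-DLBCL cells carrying doxycycline-inducible green luciferase fused to IkappaBalpha plus unfused red luciferase were exposed to compounds (up to 46 uM) for 4 hrs at 37C. Activity came from the overlap-corrected green/red luminescence ratio.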
USP2a block: inhibitors of human ubiquitin-specific protease USP2a | O75604 | USP2 core, Ub-CHOP2 coupled fluorogenic reporter, 485/531 | Potency, µM (doses to about 38.3 µM), for inactives: at the top dose activity change, negative = inhibition, actives largely listed as inhibitors | hit rate 0.01% among 330,000;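 note: plate controls were DMSO wells for no effect and full inhibition by NEM control for full effect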
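Cell-free coupled assay: 10nM USP2 core preincubated 30min RT with compound in Tris-HCl pH 8.0/CaCl2/CHAPS buffer, then 25nM Ub-CHOP2 and 25nM reporter substrate; fluorescence (Ex 485/Em 531) read after 60min RT, normalized to NEM inhibition, concentration-response curves fitted.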
The depositor's hits bear a star; ? = inconclusive; . = no result given; ! = a repeat was not active; [ ] = another dose, or the depositor's remark. Unless noted, calls come from the whole dose curve; as a rule, active = well fitted curve in the direction sought with a large enough effect; inconclusive = small, poorly fitted or top-dose-only effect, or another doubt; inactive = no such curve, though single readings can be large; an effect the other way counts as inactive or inconclusive. Unless noted, % is set by controls: 0 for no effect and ±100 for the full control effect; potency is the fitted concentration of half-maximal effect.

SMILES | uPA generation | KAT2A inh | RGS4 inhibitor | Eya2 phos inh | BCR signal inh | USP2a block
COc1ccc(CC(=O)n2[nH]c(=O)c3ccccc3c2=O)cc1OC | -1% | -4% | -28% | -7% | -26% | -3%
COc1ccc(NC(=O)C2CCN(S(=O)(=O)c3ccc4c(c3)CCCC(=O)N4)CC2)cc1Cl | . | -2% | -5% | . | . | .
COc1ccc(CN2CSC(=S)N(Cc3ccccc3)C2)cc1 | ? | -9% | 7% | -6% | ? | 2%
CC(Cc1ccc(O)c(O)c1)C(C)Cc1ccc(O)c(O)c1 (centres undefined) | ? | . | -29% | . | . | .
CCOC(=O)c1c(NC(=O)/C=C/C(=O)O)sc(C)c1-c1ccc(Cl)cc1 | 8.9µM* | 1% | -19% | -5% | ? | 1%
O=C(/C=C/Nc1ccccc1)c1ccc(Cl)cc1Cl | 10µM* | -22% | -13% | -29% | ? | 0%
Oc1cc(O)cc(/C=C/c2ccc(O)c(O)c2)c1 | 7.9µM* | ? | 21µM*! | -1% | -15% | 1%
CN(C)c1ccc(-c2ccc3ncnc(-n4ccnc4)c3c2)cc1 | . | 25µM* | . | . | . | .
O=C(N/N=C/c1ccc2cccc(OCc3ccccc3)c2n1)c1ccc(Br)cc1 | -5% | ? | -24% | 17% | ? | 4%
O=C1/C(=C\c2cccc(O)c2O)SC(=S)N1Cc1ccccc1 | -10% | 20µM* | -48%[56.9 µM] | -22% | -5% | 1%
CC(C)n1c(=O)[nH]c2ccccc21 | 6% | -7% | 4% | 18% | -1% | 1%
COc1cccc(C(=O)Nc2sc3c(c2C#N)CCN(C(C)=O)C3)c1 | 0.4µM* | -20% | -54% | 3% | 20µM* | 6%
O=C1ON=C(c2ccccc2)/C1=C/c1ccc(O)cc1 | ? | -29% | ? | 4% | 5% | 0%
CC(NC(=O)NC1CCCCC1)C(c1cccs1)N1CCN(c2ccccc2)CC1 (centres undefined) | 10µM* | ? | 14% | 18% | -13% | 1%
O=S(=O)(O)c1ccc2nc(-c3ccccc3)[nH]c2c1 | . | -8% | . | . | . | .
COC(=O)COc1cccc2c(=O)n(CC(=O)NCc3ccc(F)cc3)ccc12 | 0.63µM* | -1% | 5% | -13% | ? | -1%
O=C(O)c1ccccc1NS(=O)(=O)c1ccc(NNC(=S)Nc2ccc(OC(F)F)cc2)c([N+](=O)[O-])c1 | 2% | 22µM* | ? | 10% | 10% | -2%
CC(=O)Nc1nc2ccc(-c3nc4ccccc4o3)cc2s1 | -5% | -1% | -2% | 5% | 15µM* | -5%
CN(C(=O)OC(C)(C)C)c1ccc(-c2nc3ccccc3s2)cc1 | 2µM* | . | 4% | . | . | .
O=C1Nc2ccc(I)cc2/C1=C/c1cc(Br)c(O)c(Br)c1 | . | 22µM* | 9.5µM* | 22% | . | .
Cc1nc2c(C(=O)NCCc3ccccc3)c[nH]n2c(=O)c1Cc1ccc(F)cc1Cl | . | ? | -5% | . | . | .
Cc1ccc(-c2cc3cccc[n+]3cc2-c2ccc(C)cc2)cc1 | 10µM* | 2% | -17% | -2% | ? | 2%
C=CCNC(=S)NNC(=O)COc1cccc(Cl)c1 | . | 2% | -31% | -7% | 18µM* | -1%
FC(F)(F)c1cc(CN2CCC3(CCNCC3)CC2)cc(C(F)(F)F)c1 | . | 1% | . | . | . | .
O=C(Nc1ccc2[nH]ccc2c1)c1cccs1 | 7.1µM* | -4% | -2% | -3% | ? | 12%
SMILES | uPA generation | KAT2A inh | RGS4 inhibitor | Eya2 phos inh | BCR signal inh | USP2a block
O=C(c1ccccc1)C1CCN(C(=O)c2ccc(Cl)cc2)CC1 | -8% | 7% | 34% | -13% | -7% | -2%
CCCN1CCN(c2ncnc3sc(C(=O)Nc4ccc(N(CC)CC)cc4C)c(C)c23)CC1 | . | 23% | -5% | . | . | .
COc1ccc(-c2cc(-c3nc4ccccn4c3NCc3ccccc3)ccc2OC)cc1 | 5.6µM* | -28% | 15% | 8% | ? | 3%
CCOc1ccc(NC(=O)COc2ccc(S(=O)(=O)NC3CCCCC3)cc2)cc1 | . | -6% | 3% | . | . | .
CCC(=O)NC1Cc2ccccc2C(c2ccccc2)C1 (centres undefined) | . | -2% | 24µM* | . | . | .
COc1cccc(C(=O)Nc2cccc(-c3ccc(N4CCOCC4)nn3)c2)c1 | 10µM* | 2% | -3% | -11% | -6% | 3%
Cc1ccccc1OCCSc1nc(C)c(Cc2ccccc2)c(=O)[nH]1 | . | 2% | 26% | . | . | .
CCCCC/C=C\C/C=C\C/C=C\CCCCCCC(=O)O | . | -5% | ? | . | . | .
CCOC(=O)C1CCN(C(=O)CC(C)c2ccccc2)CC1 (centres undefined) | -1% | . | -45%[56.9 µM] | . | . | .
O=C(N/N=C/c1ccc([N+](=O)[O-])s1)c1ccccc1 | -21% | -22% | -14% | -10% | ? | 1%
O=[N+]([O-])c1cc([N+](=O)[O-])c2nonc2c1Nc1ccc(O)cc1 | 11µM* | -2% | -33% | 0% | -1% | 2%
COc1cc(C(=O)NCCOc2ccccc2)cc(OC)c1OC | 9% | ? | 21% | 12% | 1% | -4%
CN(C)CC(O)Cn1c2ccc(Br)cc2c2cc(Br)ccc21 (centres undefined) | . | ? | 0.67µM* | . | . | .
CCOC(=O)c1c(C)[nH]c(C)c1C(=O)COC(=O)/C=C/c1ccc(OC)cc1 | 2.5µM* | -14% | 8% | 3% | ? | 1%
O=C(NCCc1ccccc1)C1CCN(S(=O)(=O)c2cccc3nonc23)CC1 | 0% | -4%[0.501 µM] | -5% | -24% | -5% | -1%
Cc1nc2c(C(=O)NCCc3ccc(Cl)cc3)c[nH]n2c(=O)c1Cc1ccccc1F | . | ? | -2% | . | . | .
CCNc1ncc2nc(-c3cccc(C#N)c3)c(=O)n(C)c2n1 | . | 35µM* | . | . | . | .
CCOc1ccc(C(=O)Nc2ccc3[nH]ncc3c2)cc1 | 5µM* | 3% | -19% | -1% | ? | 1%
Cc1ccc2c(=O)cc(C(=O)Nc3sc4c(c3C(=O)NCC3CCCO3)CCC4)oc2c1 (centres undefined) | . | -8% | 15% | . | . | .
CC[C@H](C)[C@H](NC(=O)[C@H](CCCNC(=N)N)NC(=O)[C@@H]1CCCN1C(=O)[C@H](Cc1ccccc1)NC(=O)[C@H](Cc1cnc[nH]1)NC(=O)[C@H](CCCNC(=N)N)NC(=O)[C@@H](NC(=O)[C@H](C)NC(=O)[C@H](CCC(=O)O)NC(=O)[C@H](CC(N)=O)NC(=O)[C@@H](N)CCCCN)C(C)C)C(=O)N[C@@H](Cc1c[nH]c2ccccc12)C(=O)N[C@@H](CC(C)C)C(=O)O | . | 45% | . | . | . | .
Cc1cccc(NC(=O)N(C)Cc2cccs2)c1 | -6% | 32µM* | 44% | 0% | -8% | 0%

Bioassay records (PubChem BioAssay)
